# The supplement of paper PMC7156485
# ± gives the standard deviation of the averaged measurements.
# Legend:
# Conditions in all cases: concentration: 10 µM; 24 h
# HCC1569 [1] = assay: cell number relative to DMSO (% of DMSO); higher = more cells (less growth inhibition / toxicity)
# Procedure, shortened: (§1)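 After 24 h at 37 °C with compounds at 10 µM, in triplicate, HCC1569 and TDF cells were fixed with 3.7% formaldehyde. Immunostaining used a rabbit anti-H1.0 antibody and an AlexaFluor 647 secondary, with DAPI, and six fields per well were imaged at ×10. H1.0 nuclear intensity or cell number is presented as percent of the plate control, from the median of replicates, with HCC1569 values smoothed for positional effects.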
# TDF [2] = assay: as above
# Procedure, shortened: as §1
# TDF [3] = assay: H1.0 immunofluorescence intensity relative to DMSO (% of DMSO); higher = stronger H1.0 induction, active = 120 or more
# Procedure, shortened: as §1
# HCC1569 [4] = assay: H1.0 immunofluorescence intensity relative to DMSO (% of DMSO); higher = stronger H1.0 induction, active = 140 or more
# Procedure, shortened: as §1
# 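For H1.0 immunofluorescence intensity relative to DMSO in this document: TDF is a line of transformed human dermal fibroblasts of mesenchymal origin.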
# 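For cell number relative to DMSO in this document: TDF denotes transformed human dermal fibroblasts of mesenchymal origin.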
SMILES,cell number (HCC1569 [1]),cell number (TDF [2]),H1.0 immunofluorescence intensity (TDF [3]),H1.0 immunofluorescence intensity (HCC1569 [4])
O=C(O)c1ccccc1Nc1cccc(C(F)(F)F)c1 [Flufenamic acid],103,105,91.9 (inactive),106 (inactive)
CCC=CCC=CCC=CCC=CCC=CCC=CCCC(=O)OC(COCCCCCCCCCCCCCCCC)COP(=O)([O-])OCC[N+](C)(C)C (stereo unspecified),105,100,95.7 (inactive),101 (inactive)
C#CCCCCCCCCCCCCCCCC(=O)O [17-Octadecynoic acid],102,99.7,92.5 (inactive),99.4 (inactive)
O=C(Nc1ccc(Cl)cc1)c1ccccc1NCc1ccncc1 [VEGF Receptor Tyrosine Kinase Inhibitor II],106,96.3,96.5 (inactive),98.1 (inactive)
O=C(O)CCCC=CCC1C(O)CC(F)C1C=CC(O)C1Cc2ccccc2C1 (stereo unspecified),103,103,91.9 (inactive),97.3 (inactive)
CC(C)NNC(=O)c1ccncc1.O=P(O)(O)O [Iproniazid phosphate],116,119,93.8 (inactive),85 (inactive)
CC1=C(C(=O)O)N2C(=O)C(NC(=O)C(N)C3=CCC=CC3)C2SC1 (stereo unspecified) [Cephradine],100,115,93.5 (inactive),88.5 (inactive)
COc1ccccc1NC(=O)Nc1nc(-c2cccnc2)nc2ccccc12,97.6,102,95.1 (inactive),104 (inactive)
"CCCCCCCCCCCCCCCCn1cc[n+](Cc2ccccc2)c1C.[I-] [eEF-2 Kinase Inhibitor, NH125]",36.6,38.9,152 (active),101 (inactive)
Cc1nc(-c2ccccc2)c(-c2ccncc2)o1,99.2,116,94.1 (inactive),103 (inactive)
CC1=CCCC(C)(O)C=CC(C(C)C)C(OC(=O)c2ccc(O)cc2)C1 (stereo unspecified) [Feroline],102,96,102 (inactive),93.3 (inactive)
O=C(OC1Cc2c(O)cc(O)cc2OC1c1cc(O)c(O)c(O)c1)c1cc(O)c(O)c(O)c1 (stereo unspecified) [Epigallocatechin gallate],105,97,94.8 (inactive),100 (inactive)
CCC(CO)Nc1nc(NCc2ccccc2)c2ncn(C(C)C)c2n1 (stereo unspecified) [Roscovitine],93.4,99,93.9 (inactive),103 (inactive)
CCCCCC=CCC=CCC=CC=CC(O)CCCC(=O)O (stereo unspecified),97,103,104 (inactive),105 (inactive)
COc1ccc(Cl)cc1NC(=O)Nc1cc(C)nc2ccccc12 [IGF-1R Inhibitor II],103,97.7,98.8 (inactive),106 (inactive)
"CC(C)(C)C1(O)CCN2CC3c4ccccc4CCc4cccc(c43)C2C1.Cl (single isomer, unassigned; (+)) [(+)-Butaclamol hydrochloride]",54,49.9,126 (active),251 (active)
O=c1cc(N2CCNCC2)oc2c(-c3ccccc3)cccc12,101,98.3,92.8 (inactive),136 (inactive)
CCCCCCCCCCCCCC(=O)NC(C)C(O)c1ccccc1 [L-erythro MAPP],97.3,103,98 (inactive),108 (inactive)
CCCCCCCNC1CCCC1CCCCCCC(=O)O (racemic),99.7,93.5,88.5 (inactive),89.4 (inactive)
CCCCCCCCCCCCCCCC(=O)OCC(O)C1OC(=O)C(O)=C1O (stereo unspecified) [Ascorbyl palmitate],98.6,105,96.1 (inactive),102 (inactive)
O=C1OC(=O)C2C3CCC(O3)C12 (stereo unspecified) [Norcantharidin],96,92.3,105 (inactive),103 (inactive)
O=c1c(O)c(-c2ccc(O)cc2O)oc2cc(O)cc(O)c12 [Morine],101,109,95 (inactive),82.4 (inactive)
CCOC(=O)C1=C(C)NC(C)=C(C(=O)OC)C1c1cccc(Cl)c1Cl (stereo unspecified) [Felodipine],102 ± 2.2,117.1 ± 0.85,86.3 (inactive),97.5 (inactive)
OCC1OC(n2cnc3c(NC4CCCCC4)ncnc32)C(O)C1O (stereo unspecified) [N6-Cyclohexyladenosine],100,105,97.9 (inactive),92.8 (inactive)
